19 molecules from the supplement of paper PMC9794691 can be followed below.

In this experiment the test system is PC9. Kind of experiment: area under confluence curve of compound monotherapy; compare to DMSO control AUC of the same experiment (AUC (confluence x time, arbitrary)). The procedure:
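compare to DMSO control AUC of the same experiment; Monotherapy arm of the osimertinib DTP screen: EGFR-mutant NSCLC cells were treated with the test compound alone at a fixed dose (highest dose with <50% inhibition of parental cells, or 1 uM), then switched to drug-free medium at the DTP stage. IncuCyte confluence was tracked and AUC computed in Prism. AUC scale depends on experiment duration, so each row carries the same-experiment DMSO control AUC (monotherapy activity = DMSO AUC minus monotherapy AUC). The monotherapy value is shared between screen formats.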

Setting [1] is: 10 nM, DMSO control AUC in same experiment: 21341.
The mark [2] stands for this setting: 300 nM, DMSO control AUC in same experiment: 31840.
[3] abbreviates: 1000 nM, DMSO control AUC in same experiment: 26668.
Where [4] appears, read: 1000 nM, DMSO control AUC in same experiment: 22064.
[5] abbreviates: 1000 nM, DMSO control AUC in same experiment: 30604.
Setting [6] is: 1000 nM, DMSO control AUC in same experiment: 28684.
Setting [7] is: 1000 nM, DMSO control AUC in same experiment: 43316.

For the molecule `Cn1cc(CNCC2CCN(c3ncc(C(=O)NO)cn3)CC2)c2ccccc21` [Quisinostat], the “area under confluence curve” value is 17400 under setting [1]; 20800 (10 nM, DMSO control AUC in same experiment: 27958); 29800 (10 nM, DMSO control AUC in same experiment: 30002).

On to `CC(=O)Nc1cccc(-n2c(=O)n(C3CC3)c(=O)c3c(Nc4ccc(I)cc4F)n(C)c(=O)c(C)c32)c1` [Trametinib], for which the “area under confluence curve” value reads like this: under setting [1], 20400; (10 nM, DMSO control AUC in same experiment: 49189) 49600.

As to `Cc1nc(Nc2ncc(C(=O)Nc3c(C)cccc3Cl)s2)cc(N2CCN(CCO)CC2)n1` [Dasatinib], the “area under confluence curve” value was determined as 22500 (30 nM, DMSO control AUC in same experiment: 27958) and 18100 (30 nM, DMSO control AUC in same experiment: 28243).

Take `Nc1ccc(/C=C/C(=O)NCc2cc3cc(-c4ccc(C(=O)N5CCC(F)(F)CC5)cc4)cc(-c4ccc(F)cc4)c3o2)cn1`: under “100 nM, DMSO control AUC in same experiment: 21913”, the “area under confluence curve” value was 22800.

Take `C=CCn1c(=O)c2cnc(Nc3ccc(N4CCN(C)CC4)cc3)nc2n1-c1cccc(C(C)(C)O)n1`: the “area under confluence curve” value (100 nM, DMSO control AUC in same experiment: 22064) was found to be 21300 and the “area under confluence curve” value (100 nM, DMSO control AUC in same experiment: 30604) was 30700.

In the case of `COC[C@H]1Cn2cc(-c3nc(Nc4ccnn4C)ncc3C)nc2C(=O)N1Cc1ccc(F)c(F)c1`, the “area under confluence curve” value runs as follows: (100 nM, DMSO control AUC in same experiment: 31219) 30900; (100 nM, DMSO control AUC in same experiment: 49189) 46200.

As for `COc1nnc2ccc(N3CCC(c4ccc(OCCN5CCN(C)C(=O)[C@H]5C)cc4)CC3)nn12`, the “area under confluence curve” value amounted to 19200 (300 nM, DMSO control AUC in same experiment: 19076); 20500 (300 nM, DMSO control AUC in same experiment: 21594); 31700 under setting [2]; 39700 (300 nM, DMSO control AUC in same experiment: 44384).

Consider `Nc1nc(Nc2ccc3c(c2)CCC(N2CCCC2)CC3)nn1-c1cc2c(nn1)-c1ccccc1CCC2` (stereo not given), for which the “area under confluence curve” value runs as follows: (300 nM, DMSO control AUC in same experiment: 20197) 19600; (300 nM, DMSO control AUC in same experiment: 30008) 28200.

On to `NC1(C(=O)N[C@@H](CCO)c2ccc(Cl)cc2)CCN(c2nc[nH]c3nccc2-3)CC1` [Capivasertib], for which the “area under confluence curve” value reads like this: (300 nM, DMSO control AUC in same experiment: 30578) 29000; under setting [2], 30700; (300 nM, DMSO control AUC in same experiment: 43316) 42700.

On to `CN(C)C(=O)c1cc2cnc(Nc3ccc(N4CCNCC4)cn3)nc2n1C1CCCC1` [Ribociclib], for which the “area under confluence curve” value (300 nM, DMSO control AUC in same experiment: 88996) turned out to be 88200.

Take `COc1cc(CCc2cc(NC(=O)c3ccc(N4CC(C)NC(C)C4)cc3)n[nH]2)cc(OC)c1` (stereo not given): the “area under confluence curve” value (1000 nM, DMSO control AUC in same experiment: 21594) stood at 20200 and the “area under confluence curve” value under setting [3] turned out to be 28200.

Take `C[C@@H]1COCCN1c1cc(C2([S@](C)(=N)=O)CC2)nc(-c2cc[nH]c3nccc2-3)n1`: the “area under confluence curve” value reads like this: under setting [4], 21700; under setting [5], 30800.

As for `O=C(c1cc(Cc2n[nH]c(=O)c3ccccc23)ccc1F)N1CCN(C(=O)C2CC2)CC1` [Olaparib], the “area under confluence curve” value under setting [4] came out at 20000 and the “area under confluence curve” value under setting [5] was determined as 30200.

In the case of `COc1ccc(CCc2nc3cc(-c4c(C)noc4C)ccc3n2C[C@H](C)N2CCOCC2)cc1Cl`, the “area under confluence curve” value was 28400 under setting [3]; 49000 (1000 nM, DMSO control AUC in same experiment: 48219); 72800 (1000 nM, DMSO control AUC in same experiment: 72888).

As to `CCn1nc(C2CCN(C(=O)CCO)CC2)nc1-c1cnc(N)c(-c2nnc(C(C)(C)C)o2)n1`, the “area under confluence curve” value under setting [6] came out at 28000 and the “area under confluence curve” value under setting [7] worked out at 43000.

Regarding `C[C@@H](Nc1cc(F)cc(F)c1)c1cc(C(=O)N(C)C)cc2c(=O)cc(N3CCOCC3)oc12`, the “area under confluence curve” value by setting is: under setting [6], 28100; (1000 nM, DMSO control AUC in same experiment: 30578) 29100; (1000 nM, DMSO control AUC in same experiment: 30580) 28800; under setting [7], 42700.

Take `CS(=O)(=O)CCNCc1ccc(-c2ccc3ncnc(Nc4ccc(OCc5cccc(F)c5)c(Cl)c4)c3c2)o1` [Lapatinib]: the “area under confluence curve” value (1000 nM, DMSO control AUC in same experiment: 29345) is 20900.

With `Cc1cc2ncnn2cc1Nc1ncc2c(n1)n(C1CCOCC1)c(=O)n2C`, under setting [5], the “area under confluence curve” value came to 30500.

For `Cc1onc(C(=O)N2CCN(C(c3ccc(Cl)cc3)c3ccc(Cl)cc3)CC2)c1[N+](=O)[O-]`, the “area under confluence curve” value (1000 nM, DMSO control AUC in same experiment: 45737) came to 46500.
